Where “and” joins values, the source holds several entries; their conditions need not be identical. Identical values can stand only once. Hit rate of the full screen: of about 6,400 compounds, about 610 (9.5%) were called active. The list comes from a sample in which actives are over-represented; it also holds similar structures and randomly drawn compounds. Values without a mark were called inactive. Cut-off read from the data, not from the text of the source: active = activity change below about -70%; inconclusive = no clear call, values can overlap the other calls; inactive = above that. *1 amine or outer side, *2 acyl side, *3 side chain or, on linkers, in order; H or OH if unused. Where a SMILES comes first, the peptide text is derived from it. Bridges are numbered along the chain shown (N, C = ends). [ ]: non-standard residue; d: D form. The star is where a group is joined. ξ: configuration not given here. pTerphenylCO(4''-OnC5H11) = CCCCCOc1ccc(-c2ccc(-c3ccc(C(=O)*)cc3)cc2)cc1; ξOrn(4,5-diOH) = O=C(C(CC(O)C(O)N[*:3])N[*:1])[*:2]; ξhTyr(βξ-OH,γξ-OH) = NC(C(=O)O)C(O)C(O)c1ccc(O)cc1; ξPro(3ξ-OH,4ξ-Me) = CC1CNC(C(=O)O)C1O; Hyp = O=C(O)[CH]1C[CH](O)CN1

The nature of this test: Toxoplasma gondii ME49Luc growth in HeLa cells, luciferase, no IFN-y, primary screen (AID 1259421). The following applies: T. gondii ME49Luc in HeLa, 72 h, active compounds read low, concentration not given here.
For `CCCCNc1ncc(-c2ccc(CN3CCOCC3)cn2)c(NC2CCC(O)CC2)n1` (configuration not stated), the activity change, negative = inhibition was -67.2%.
To `COc1cc(OC)c(-c2c(OC)cc(OC)cc2OC)c(OC)c1` belongs -0.897%; to `CCC(=O)O[C@]1(C(=O)CO)CC[C@H]2[C@@H]3CCC4=CC(=O)CC[C@]4(C)[C@H]3CC[C@@]21C`, -9.17%; to `O=S(=O)(c1ccccc1)c1cnc2c(N3CCNCC3)cccc2c1`, 8.53%.
With `CN[C@H](C(=O)N[C@H](C(=O)N(C)[C@H](/C=C(\C)C(=O)O)C(C)C)C(C)(C)C)C(C)(C)c1ccccc1` the figure was -73.6% (active); with `C[C@]12C=CC(=O)C=C1CCC1C2[C@@H](O)C[C@@]2(C)C1CC[C@]2(O)C(=O)CO` (some centres not stated), 1.25% and -8.87%; with `CC(C)C[C@H](NC(=O)[C@@H](NC(=O)c1cccc(-c2ccccc2)n1)[C@@H](C)O)B(O)O`, -75.2% (active) and -70.7% (active).
Take `CC[C@@H]1OC(=O)C[C@@H](O)[C@H](C)[C@@H](O[C@@H]2O[C@H](C)[C@@H](O)[C@H](N(C)C)[C@H]2O)[C@@H](CCN2C[C@H](C)C[C@H](C)C2)C[C@@H](C)C(=O)/C=C/C(C)=C\[C@@H]1CO[C@@H]1O[C@H](C)[C@@H](O)[C@@H](OC)[C@H]1OC`: the activity change, negative = inhibition was 17.5%.
Take `CC1(C)O[C@@H]2CC3C4C[C@H](F)C5=CC(=O)C=C[C@]5(C)[C@@]4(F)[C@@H](O)C[C@]3(C)[C@]2(C(=O)CO)O1` (some centres not stated): the activity change, negative = inhibition is -11.6%.
Regarding `CC(C)(C)NCC(O)COc1nsnc1N1CCOCC1` (configuration not stated), the activity change, negative = inhibition was -0.1%.
As to `CCCCN(CCCC)CCC(O)c1cc2c(Cl)cc(Cl)cc2c2cc(C(F)(F)F)ccc12` (configuration not stated), the activity change, negative = inhibition was -83% (active).
For the molecule `COc1cc(NC(=O)c2ccccn2)ccc1Cl`, the activity change, negative = inhibition is 132%.
With `CCCCCOc1ccc(-c2ccc(-c3ccc(C(=O)NC4CC(O)C(O)NC(=O)C5C(O)C(C)CN5C(=O)C(C(C)O)NC(=O)C(C(O)C(O)c5ccc(O)cc5)NC(=O)C5CC(O)CN5C(=O)C(C(C)O)NC4=O)cc3)cc2)cc1` (stereo not drawn) ({pTerphenylCO(4''-OnC5H11)}-[ξOrn(4,5-diOH)]T[Hyp][ξhTyr(βξ-OH,γξ-OH)]T[ξPro(3ξ-OH,4ξ-Me)]; lactam 1-C; configuration not given here) the figure was -6.09%.
Turning to `O=C1c2ccccc2C(Cc2ccnc(F)c2)(Cc2ccnc(F)c2)c2ccccc21`, the activity change, negative = inhibition was 21.9% and 12.1%.
With `C(=N\NC1=NCCN1)/c1c2ccccc2c(/C=N/NC2=NCCN2)c2ccccc12`, the activity change, negative = inhibition is -58.3%.
Turning to `O=C(O)c1ccc(OCCn2ccnc2)cc1`, the activity change, negative = inhibition is -29.3%.
To `CC[C@H](Nc1ncnc2nc[nH]c12)c1nc2cccc(F)c2c(=O)n1-c1ccccc1` belongs 0.609%; to `NC(N)=NCC1COC2(CCCCC2)O1` (configuration not stated), -1.54%.
To `CCCCC(C=O)NC(=O)C(CC(C)C)NC(=O)OCc1ccccc1` (configuration not stated) belongs 10.2%.
Take `Cc1nn(-c2ccccc2)c(C)c1/C=N/N1CCN(Cc2ccccc2)CC1`: the activity change, negative = inhibition is 7.74% and 0.523%.
On to `C[N+](C)(C)CC(O)CC(=O)O` (configuration not stated), for which the activity change, negative = inhibition is -0.966%.
For `C=C1c2c(Cl)ccc(O)c2C(=O)C2C(=O)[C@]3(O)C(=O)C(C(N)=O)C(=O)[C@@H](N(C)C)[C@@H]3[C@@H](O)[C@H]12` (some centres not stated), the activity change, negative = inhibition is -9.94% and 7.28%.
As to `C[C@@H]1CC2C3CCC4=CC(=O)C=C[C@]4(C)[C@@]3(F)[C@@H](O)C[C@]2(C)[C@H]1C(=O)CO` (some centres not stated), the activity change, negative = inhibition is -13.5% and -8.09%.
Regarding `CO[C@H]1C=CO[C@@]2(C)Oc3c(C)c(O)c4c(O)c(c(/C=N/N5CCN(C)CC5)c(O)c4c3C2=O)NC(=O)/C(C)=C\C=C/C(C)[C@H](O)[C@@H](C)[C@@H](O)[C@@H](C)[C@@H](OC(C)=O)[C@@H]1C` (some centres not stated), the activity change, negative = inhibition was -14.4% and 12.2%.
To `COC(=O)C1=C(C)NC(C)=C(C(=O)O[C@@H]2CCCN(Cc3ccccc3)C2)[C@@H]1c1cccc([N+](=O)[O-])c1` belongs 23.7%.
As for `NC(=O)C(c1ccccc1)(c1ccc(F)cc1)c1ccc(F)cc1`, the activity change, negative = inhibition is 1.76%.
To `COc1ccnc2[nH]cc(C(=O)C(=O)N3CCN(C(=O)c4ccccc4)C[C@H]3C)c12` belongs 5.24%; to `CNC(=O)c1cc(Oc2ccc(NC(=O)Nc3ccc(Cl)c(C(F)(F)F)c3)c(F)c2)ccn1`, -86.3% (active) and -83.6% (active).
With `COCC(=O)O[C@]1(CCN(C)CCCc2nc3ccccc3[nH]2)CCc2cc(F)ccc2[C@@H]1C(C)C` the figure was -74.4% (active) and -72.6% (active); with `O=C(Nc1ccc(Cl)cc1)Nc1ccc(Cl)c(C(F)(F)F)c1`, -76.9% (active).
With `COc1cc2ncnc(Nc3cccc(Cl)c3)c2cc1OC`, the activity change, negative = inhibition was -46.3%.
With `Cc1cc(C)c(N(Cc2ccccc2)S(=O)(=O)c2ccc(OCCNC(=O)c3cc4ccccc4o3)cc2)c(C(=O)NO)c1` the figure was -49.7%; with `COc1cc(OC)c(/C=C/S(=O)(=O)Cc2ccc(OC)c(NCC(=O)O)c2)c(OC)c1`, -46.4%.
Turning to `CC(=O)N[C@H]1[C@H]([C@H](O)[C@H](O)CO)O[C@](O)(C(=O)O)C[C@@H]1O`, the activity change, negative = inhibition was 19.2%.
To `C[C@H](Cn1cnc2c(N)ncnc21)OCP(=O)(O)O` belongs 8.95%.
`COc1cc2c(N3CCN(C(=O)Nc4ccc(OC(C)C)cc4)CC3)ncnc2cc1OCCCN1CCCCC1`: the activity change, negative = inhibition is 11%.
To `N[C@H](Cc1cnc[nH]1)C(=O)O` belongs 2.37%; to `CCCCCCCCN=c1ccn(CCCCCCCCCCn2ccc(=NCCCCCCCC)cc2)cc1`, -74.7% (active).
Consider `C=C1c2cccc(O)c2C(=O)C2C(=O)[C@]3(O)C(=O)C(C(N)=O)C(=O)[C@@H](N(C)C)[C@@H]3[C@@H](O)[C@H]12` (some centres not stated), for which the activity change, negative = inhibition is -67.5% and 19%.
Take `CCOC(=O)[C@H](C)C[C@@H](Cc1ccc(-c2ccccc2)cc1)NC(=O)CCC(=O)O`: the activity change, negative = inhibition was 5.47%.
To `Nc1cc(C(F)(F)F)c(-c2cc(N3CCOCC3)nc(N3CCOCC3)n2)cn1` belongs -70.3% (active).
To `Oc1ccc([C@H]2Oc3cc(O)cc(O)c3C[C@H]2O)cc1` belongs 0.946%.

For the origin of these results see PubChem BioAssay AID1259421 (Broad Institute, 2018).
